# Screens: PubChem BioAssay, National Center for Advancing Translational Sciences (NCATS)
# FMDV inh: antivirals against foot and mouth disease virus; FMDV antiviral cell-based qHTS; Potency, µM (titrated, usually from 57.9 µM), without a hit: at the highest dose activity change, negative = inhibition, hits mostly inhibitors; hit rate 1.2% among 410,000; AID 1159524; calls by dose curve; tested in HEK293T cells; note: read-out not given here; potency is the fitted concentration of half-maximal effect; nearly all actives have a fitted effect of over 45% in size
# HCMV inh: blocks human cytomegalovirus replication; HFF cells, HCMV-luciferase reporter, 72 h; active compounds read low; activity change, negative = inhibition, % at 57.5 µM; hit rate 4.5% among 410,000; AID 1259415; in the data active = activity change below about -60%; inconclusive = no clear call, values can overlap the other calls; inactive = above about -39%
#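 Inhibition of viral replication was scored as loss of reporter luminescence in HFFs infected with HCMV-luciferase (MOI 1 PFU/cell) for 72 h; compounds tested at 2 doses, normalized to buffer and Salinomycin controls.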
# MARV entry inh: inhibitors of Marburg virus binding or cell entry. Marburg virus pseudotyped entry inhibition, cell reporter. Potency, µM (top dose mostly 37.8 µM), without a hit: at the top dose activity change, negative = inhibition, usual class: inhibitors. hit rate 1.8% among 300,000. AID 540276; calls by dose curve; tested in HEK293 cells; note: potency is the fitted concentration of half-maximal effect
# Lassa entry inh: blocks Lassa virus binding to or entry into cells | Lassa virus pseudotype entry inhibition, cell reporter | Potency, µM (highest dose often 37.9 µM), without a hit: at the top dose activity change, negative = inhibition, hits mostly inhibitors | hit rate 1.2% among 300,000 | AID 540256; calls by dose curve; tested in HEK293 cells; note: potency is the fitted concentration of half-maximal effect; nearly all actives have a fitted effect of over 50% in size
# * = called active by the depositor; ? = inconclusive; . = no result shown; + = active, no number; [ ] = another dose, or the depositor's remark. Hits are enriched below; roughly 6.2% of the tested compounds scored in any of these assays. % is set by controls: 0 for no effect and ±100 for the full control effect.
SMILES,FMDV inh,HCMV inh,MARV entry inh,Lassa entry inh
O=C(CCCN1C(=O)/C(=C\c2cccs2)SC1=S)Nc1ccccc1O,3%,-93*,.,.
COc1cccc(-c2cc3c(Nc4cccc(NC(C)=O)c4)nccc3n2C)c1,.,-19,.,.
CCCc1nc(SCC(=O)NC2CC2)c2c(C)c(C)sc2n1,-11%,55,18%[46.1 µM],2%[46.1 µM]
Oc1ccc2c(c1)[C@H]1CCC[C@]1(N1CCOCC1)O2,.,.,22%,.
CCOC(=O)c1c(C)oc2nc(C)nc(N3CCN(c4ccc(C(C)=O)cc4)CC3)c12,0%,27,.,11%[46.1 µM]
C=CCn1c(SCC#N)nc2ccccc2c1=O,13%,-9,0%,2%
CCN1CCCC1CNC(=O)c1cnn(-c2nccc(-c3ccco3)n2)c1C1CC1 (stereo unspecified),-6%,.,.,.
O=C(NCc1cccnc1)/C(=C\c1ccc(-c2ccc(Cl)c(Cl)c2)o1)S(=O)(=O)c1ccccc1,?,-102*,?,?
Cc1ccc(-c2nnc(SCC(=O)N/N=C/c3ccccc3C(=O)O)n2-c2ccc(C)cc2)cc1,-23%,?,.,.
CCOc1ccc(CN(C)C(=O)c2ccc(S(=O)(=O)N(C)c3ccccc3OC)cc2)cc1,22µM*,?,.,.
COc1ccc(-c2cn3cc(C)ccc3n2)cc1Br,0%,194,14µM*,?
Cc1cc2c(Nc3ccccc3)ncnc2s1,4%,?,?,-18%[46.1 µM]
CCc1c(C(=O)NCCc2cccc(C)c2)[nH]c(C)c1C(C)=O,23%,-17,?,3.5µM*
O=C(c1cccc(F)c1)N1CC(=O)N2[C@H](CO)[C@@H](c3ccc(Br)cc3)[C@@H]2C1,.,-13,.,.
CC(=O)NCC(=O)N[C@H](CCC(=O)O)C(=O)O,-15%,.,.,.
C/C(=N\NC(=O)c1cc(C2CC2)nc2ccccc12)c1ccc(O)cc1O,4%,-61*,?,?
CCOc1ccccc1-n1c(SCC(=O)Nc2ccc(CC)cc2)nc2n[nH]c(C)c2c1=N,-29%,.,?,10µM*
Cc1ccc(N2C(=O)CSC23C(=O)N(CC(=O)NCCc2ccccc2)c2ccccc23)cc1C (stereo unspecified),1%,6,.,-21%[46.1 µM]
CCCCN(C)CCNC(=O)c1cn(C)c(=O)c2c1c1ccccc1n2C,-10%,15,11µM*,-9%[46.1 µM]
O=C(Nc1ccccc1)Nc1ccccc1Br,41%,-32,-22%,?
COC(=O)Cn1c(=NC(=O)c2cc(-c3cccs3)nc3ccccc23)sc2cc(S(N)(=O)=O)ccc21,-27%,14,?,?
CCc1cc2c(cc3c(=O)n(CC(=O)N4CCCCC4)ncn32)s1,12%,-38,10%[46.1 µM],.
NC(=S)N/N=C1\CCSc2ccc(Cl)cc21,4%,-99*,-19%[46.1 µM],-1%
O=C(CCl)c1ccc(Cc2ncc(C(F)(F)F)cc2Cl)s1,25µM*,6,1%[46.1 µM],-26%
C/C(=N\NC(=O)COc1ccc(C)cc1Br)c1cc([N+](=O)[O-])cs1,-10%,-81*,?,?
SMILES,FMDV inh,HCMV inh,MARV entry inh,Lassa entry inh
COc1ccccc1Cn1ccn(CC(=O)Nc2c(C)cc(C)cc2C)c(=O)c1=O,0%,3,.,?
O=C(Cc1c(F)cccc1Cl)Nc1cccc(S(=O)(=O)NC2=NCCCCC2)c1,7%,-3,-2%,?
Cc1cccnc1NC(=S)Nc1ncccc1C,24%,10,?,?
COc1cc(C(=O)N/N=C/c2ccc(OC(=O)c3cccc(C)c3)cc2)ccc1O,35µM*,11,-8%,-7%
CC(C)OC(=O)c1cc(NC(=O)c2nn(C)cc2Br)cc(C(=O)OC(C)C)c1,0%,12,?,5.2µM*
COc1ccc([N+](=O)[O-])cc1NS(=O)(=O)c1ccccc1,20%,-6,?,10%
Cc1ccc(NC(=O)CCNS(=O)(=O)c2cccs2)cc1F,72%,18,13%[46.1 µM],10%[46.1 µM]
CCOC(=O)C1=C(O)CCn2c1nc1ccccc12,-12%,-107*,24%,-6%
COc1ccc(C(=O)c2ccccc2)c2c(O)ccc(C(=O)c3ccccc3)c12,13µM*,-79*,14µM*,?
COC(=O)[C@@H]1CCCN1C(=O)c1cnn(-c2nccc(-c3cc(C)sc3C)n2)c1C1CC1,29%,.,.,.
CCN1CCCC1CNCc1cc2ccc(SC)cc2nc1-c1cc(OC)ccc1OC (stereo unspecified),-2%,.,.,.
Cc1cccc(N2CCN(C(=O)C3CCCN(S(=O)(=O)c4ccc5c(c4)oc(=O)n5C)C3)CC2)c1C (stereo unspecified),11µM*,?,?,?
c1ccc(CN2CCC(Nc3nc(-c4cccnc4)nc4ccccc34)CC2)cc1,0%,-63*,10µM*,?
COc1ccc2c(c1)OC[C@H]1[C@H]2N2C(=O)[C@H](C)NC(=O)[C@@]2(C)[C@H]1c1ccccc1,-4%,-91*,.,.
Cc1ccc2[nH]c3c(=O)n(CC(=O)N4CCCCC4)ncc3c2c1,-2%,4,.,-4%[46.1 µM]
Brc1ccc2ncnc(NCc3ccccc3)c2c1,?,-96*,?,?
CN(Cc1ccccc1)c1ncnc2sccc12,?,0,?,-21%
COc1cccc(CNC(=S)NC2CC2)c1,-4%,-6,18%[46.1 µM],16%
CC(NCc1cc(Br)ccc1OCC(=O)NCc1ccccc1)c1ccccc1 (stereo unspecified),?,-76*,.,.
O=C(Nc1nccs1)c1cc([N+](=O)[O-])ccc1Cl,-19%,-103*,.,.
CCOC(=O)c1c(NC(=O)c2ccccc2N(C)S(=O)(=O)c2ccccc2)sc2c1CCCC2,-11%,?,-20%,?
O=C(Nc1cccc(C(F)(F)F)c1)Nc1cccs1,-9%,-80*,-13%[46.1 µM],.
NS(=O)(=O)c1ccc(N/N=C/c2ccccn2)c([N+](=O)[O-])c1,-3%,-64*,?,?
Cc1[nH]nc2c1-c1nc3ccccc3nc1C(C)(C)C2,?,-74*,?,?
CCCCOc1cccc(-c2nnc(NC(=O)CSc3ccc(C)cc3)s2)c1,-11%,-86*,2%,0.32µM*
SMILES,FMDV inh,HCMV inh,MARV entry inh,Lassa entry inh
Cc1ccc(N2C(=O)CSC23C(=O)N(CC(=O)NCc2ccccc2)c2ccccc23)cc1 (stereo unspecified),8%,-7,.,-12%[46.1 µM]
COC(=O)c1ccc(CN2CCOc3ccc(CN4CCC(O)(c5cccnc5)CC4)cc3C2)cc1,18µM*,.,.,.
COc1cc2c(cc1NC(=O)c1ccc(C(C)(C)C)cc1)CCCC2,-10%,-90*,4.5µM*,1.4µM*
Cc1nc(Cl)sc1C(=O)Nc1ccccc1Cl,14%,5,.,.
CN(C)c1ccc(C(=O)OCC(=O)NCCNC(=O)COC(=O)c2ccc(N(C)C)cc2)cc1,-11%,27,?,12%
CCN1C(=O)c2ccccc2Sc2ccc(NC(=O)COc3ccc(Cl)cc3)cc21,-14%,-30,.,-23%[46.1 µM]
